# Data as given in PubChem BioAssay (EPA / NIEHS).
# Calls of active or inactive are those of the source. How the source made its calls: active means hit-call score of the fitted dose curve at least 0.9, where 1 is the maximum; inactive means score below 0.9.
# Read-out: Interleukin-8 (IL8), CXCL8 (gene 3576)
# Assay: BSK_3C_IL8: BioMAP Diversity Plus: 3C Assay for Interleukin-8 (IL8) Biomarker Activity (AID 2283020)
# Conditions: primary human endothelial cells (HUVEC); actives raise or lower the signal
# Method: BSK_3C is a cell-based, multiplexed-readout assay that uses umbilical vein endothelium, a human vascular primary cell, with measurements taken at 24 hours after chemical dosing in a 96-well plate.BSK_3C_IL8 is an assay component measured in the BSK_3C assay. It measures IL-8 antibody related to regulation of gene expression using ELISA technology.Data from the assay component BSK_3C_IL8 was analyzed into 1 assay endpoint. This assay endpoint, BSK_3C_IL8, was analyzed with bidirectional fitting relative to DMSO as the negative control and baseline of activity. Using a type of binding reporter, gain or loss-of-signal activity can be used to understand changes in the signaling as they relate to the gene CXCL8. Furthermore, this assay endpoint can be referred to as a primary readout, because this assay has produced multiple assay endpoints where this one serves a signaling function. To generalize the intended target to other relatable targets, this assay endpoint is annotated to the cytokine intended target family, where the subfamily is interleukins.
# The levels of cell surface (or secreted, indicated by the prefix "s") biomarker endpoints were measured by ELISA. Overt cytotoxicity to cells in confluent adherent cultures (all systems other than the BT system) was assessed by measuring total protein levels using sulforhodamine B (SRB) staining in parallel cultures at the time of biomarker measurements, indicated as SRB endpoints. For proliferation assays for adherent cell types, individual cell types are cultured at sub-confluence and relative cell numbers quantified by SRB staining at time points optimized for each system (48 h: 3C and CASM3C systems; 72 h: BT and HDF3CGF systems; 96 h: SAg system). SRB was performed by staining cells with 0.1% SRB after fixation with 10% TCA and reading wells at 560 nm.Viability and proliferation of PBMC (T cells) was quantified by Alamar Blue reduction for the SAg and BT systems. For PBMC viability (referred to as PBMC Cytotoxicity within the assay endpoint names), cells were plated (75,000/well in a 96-well plate) and then chemical samples added for 1 h before addition of activators, SEB and TSST-1 (20 ng/mL final concentration each). Cells were incubated for 90 h. Then, Alamar Blue (20 uL/well) (Invitrogen, Cat DAL1100) was added for 6 h, and the plates were read with a fluorescence microplate reader at 546/580 nm (excitation/emission). For PBMC proliferation, cells were plated and activated as above but incubated for only 16 h prior to addition of Alamar Blue. Plates were read after 6 h.
Compound,outcome,AC50
CCCCCCCCOc1ccc(C(=O)c2ccccc2)c(O)c1,inactive,
CCCCCCCCCC(=O)O,inactive,
CC(C)(c1cc(Br)c(O)c(Br)c1)c1cc(Br)c(O)c(Br)c1,,31.8 µM (active)
O=C1O[C@H]([C@@H](O)CO)C(O)=C1O,inactive,
O=C(O)c1ccccc1-n1cc(C(=O)O)c(=O)c2cc(Nc3c(F)cc(F)cc3Cl)c(Cl)cc21,inactive,
CC1(C)NC(=O)N(c2ccc([N+](=O)[O-])c(C(F)(F)F)c2)C1=O,inactive,
CN1C(=O)CC[C@H]1c1cccnc1,inactive,
Cc1cn([C@H]2C[C@H](N=[N+]=[N-])[C@@H](CO)O2)c(=O)[nH]c1=O,inactive,
CC(O)CC(C)(C)O (stereo not given),inactive,
C[C@]12CC[C@@H]3c4ccc(O)cc4CC[C@H]3[C@@H]1CCC2=O,inactive,
CCCC(=O)OCCC(C)C,inactive,
O=C1CCC(C2CCCCC2)CC1,inactive,
CN(C[C@@H](CC[N+]12CCC(C3CCCCC3)(CC1)CC2)c1ccc(Cl)c(Cl)c1)C(=O)c1cc(C(F)(F)F)cc(C(F)(F)F)c1,,24.3 µM (active)
c1ccc2n[nH]nc2c1,inactive,
CC(C)(C)c1cc(/C=C2\SC(N)=NC2=O)cc(C(C)(C)C)c1O,,30.1 µM (active)
O=C(OCCCCCCOC(=O)c1ccccc1)c1ccccc1,inactive,
CC/C(=C(/CC)c1ccc(O)cc1)c1ccc(O)cc1,,32.6 µM (active)
CCCCOC(=O)c1ccc(O)cc1,inactive,
CCCCCCCCN(C)CCCCCCCC,inactive,
O=C(O)c1ccccc1C(=O)OCc1ccccc1,inactive,

Compound,outcome,AC50
Cc1oc2c(NC(=O)c3c(Cl)cccc3Cl)cccc2c1C(C)(C)O,inactive,
O=c1[nH]sc2ccccc12,,14.4 µM (active)
Oc1ccccc1,inactive,
CCO[Si](CCCNC(N)=O)(OCC)OCC,inactive,
CCCOC(=O)c1cc(O)c(O)c(O)c1,inactive,
Cc1occc1C(=O)Nc1ccc(C(=O)N2CCC(F)(F)/C(=C\C(=O)N3CCC(N4CCCCC4)CC3)c3ccccc32)cc1,inactive,
CCOC(=O)O[C@H](C)OC(=O)c1ccc2c(c1)cc(C(=O)NC1CCN(C(C)C)CC1)n2Cc1cc(-c2ccc(Cl)s2)on1,,6.77 µM (active)
Cc1cccc2ccccc12,inactive,
CCCCCCCC[Si](OCC)(OCC)OCC,,30 µM (active)
CC(=O)N1CCN(c2ccc(OC[C@H]3CO[C@](Cn4ccnc4)(c4ccc(Cl)cc4Cl)O3)cc2)CC1,,31.3 µM (active)
Cc1ccc(C(C)C)cc1,inactive,
Clc1ccccc1C(c1ccccc1)(c1ccccc1)n1ccnc1,,27.2 µM (active)
CC(C)(C)c1csc(-c2cc3cc(OCc4ccccc4CC(=O)O)ccc3o2)n1,,18.4 µM (active)
CC1=CC(=O)/C(=C(/C)O)C(=O)O1,inactive,
O=CCCCC=O,inactive,
CCN(Cc1cccnc1)C(=O)c1cccc(Cl)c1[C@]1(C)C(=O)N(Cc2ccc(OC)cc2OC)c2ccc(Cl)cc21,,5.8 µM (active)
Cc1c2ccccc2c(C)c2c1ccc1ccccc12,,35.9 µM (active)
C[C@]12CC[C@@H]3c4ccc(O)cc4CC[C@H]3[C@@H]1CC[C@H]2O,,13 µM (active)
CN(C)C(=O)C1(N2CCCCC2)CCN(CC[C@@]2(c3ccc(Cl)c(Cl)c3)CN(C(=O)c3ccccc3)CCO2)CC1,,24.3 µM (active)
O=C(O)Cn1c(=O)n(Cc2ccc(Br)cc2F)c(=O)c2ccc(Cl)cc21,inactive,
